Compound activity: PubChem BioAssay, National Center for Advancing Translational Sciences (NCATS)
An excerpt weighted towards active compounds, which were near 3.2% of everything screened.
USP2a block: inhibitors of human ubiquitin-specific protease USP2a | O75604 | USP2 core, Ub-CHOP2 coupled fluorogenic reporter, 485/531 | Potency, µM (doses to about 38.3 µM), inactives show at the top dose activity change, negative = inhibition, most hits filed as inhibitors | 0.01% of 330,000 active | AID 463254;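 also: potency is read from the fitted curve at half-maximal effect; plate controls were DMSO wells for no effect and full inhibition by NEM control for full effect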
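USP2 core (10nM final) preincubated 30min RT with compound in 20mM Tris-HCl pH 8.0, 2mM CaCl2, 2mM beta-mercaptoethanol, 0.05% CHAPS; 25nM Ub-CHOP2 plus 25nM reporter substrate added, fluorescence (Ex485/Em531) read after 60min.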
PLK1 PBD inh: inhibitors of human PLK1 polo-box domain binding. P53350. Plk1 PBD binding of FITC phosphopeptide, fluorescence polarization. Potency, µM, without a hit: max response, negative = inhibition, usual class: inhibitors. 2.8% of 360,000 active. AID 720504; also: potency is read from the fitted curve at half-maximal effect; series mostly up to about 57 µM; nearly all actives have a fitted effect of over 65% in size
Target sequence (P53350 whole entry, looked up, the tested form may be a part): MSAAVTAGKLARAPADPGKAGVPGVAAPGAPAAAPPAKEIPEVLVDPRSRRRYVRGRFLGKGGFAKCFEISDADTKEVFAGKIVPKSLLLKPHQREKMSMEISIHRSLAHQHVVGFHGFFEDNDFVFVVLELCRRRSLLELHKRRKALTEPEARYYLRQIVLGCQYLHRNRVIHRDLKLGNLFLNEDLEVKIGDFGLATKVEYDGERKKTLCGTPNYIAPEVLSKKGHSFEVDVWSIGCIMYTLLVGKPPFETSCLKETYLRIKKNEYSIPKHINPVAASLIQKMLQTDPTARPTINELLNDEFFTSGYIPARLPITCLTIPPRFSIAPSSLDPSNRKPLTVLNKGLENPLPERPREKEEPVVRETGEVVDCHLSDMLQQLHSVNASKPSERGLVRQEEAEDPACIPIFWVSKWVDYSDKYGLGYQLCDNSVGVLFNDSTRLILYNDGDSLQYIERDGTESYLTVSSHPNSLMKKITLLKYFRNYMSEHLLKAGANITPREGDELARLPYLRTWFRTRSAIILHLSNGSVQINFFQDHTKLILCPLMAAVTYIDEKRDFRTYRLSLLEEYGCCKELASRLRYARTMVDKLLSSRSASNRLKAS
USP1 inh: inhibitors of human USP1/UAF1 deubiquitinase | O94782 | recombinant USP1/UAF1, Ub-Rhodamine cleavage fluorescence | Potency, µM (series often up to 57.1 µM), inactives show top-dose activity change, negative = inhibition, actives largely listed as inhibitors | 0.23% of 390,000 active | AID 743255; also: potency is read from the fitted curve at half-maximal effect; nearly all actives have a fitted effect of over 60% in size
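Step one: compound is pinned into 1nM USP1/UAF1 in HEPES pH 7.8 buffer with TCEP. Step two: 15 min room-temperature incubation. Step three: Ub-Rho (150nM final) starts cleavage, tracked by fluorescence over six one-minute reads.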
FBPA coupling cs: coupling enzyme interference in Giardia aldolase counter-screen | 0.67% of 290,000 active | coupling enzyme system counterscreen, AmpLite Red fluorescence | activity change, negative = inhibition, % at 58.2 µM, hits read low; in the data active = activity change below about -30%
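Coupling enzymes only (glyceraldehyde-3-phosphate) + compound, at 57.5 uM final, 10 min RT; add substrate/coupling/AmpLite Red mix, 20 min RT; fluorescence ex 525/em 598 nm. Actives flag coupling-system interference.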
GALK inh: inhibitors of human galactokinase. Purified GALK, Kinase-Glo residual ATP luminescence. Potency, µM (series often up to 57.5 µM), for the others: at the highest dose activity change, negative = inhibition, usual class: inhibitors. 0.007% of 270,000 active; also: potency is read from the fitted curve at half-maximal effect
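GALK at 5 nM final was combined with compound, 35 uM ATP and 100 uM galactose in HEPES pH8.0 with MgCl2 and DTT. The reaction ran one hour at room temperature before luminescent ATP detection.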
VDR inhibitor: inhibitors of human vitamin D receptor. P11473. VDR-SRC2-3 peptide fluorescence polarization, 2 h. Potency, µM, for the others: max response, negative = inhibition, most hits filed as inhibitors. 0.93% of 400,000 active; also: potency is read from the fitted curve at half-maximal effect
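Signal is fluorescence polarization, reporting how far test compounds block the interaction of VDR with the SRC2-3 coregulator peptide after a 2 h room-temperature incubation.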
The depositor's hits bear a star; i = inactive; u = inconclusive; x = no result given; ! = not active in a repeat. Unless noted, calls follow the shape of the dose curve; as a rule, active = well fitted curve in the direction sought with a large enough effect; inconclusive = small, poorly fitted or top-dose-only effect, or another doubt; inactive = no such curve, though single readings can be large; an effect the other way counts as inactive or inconclusive. Unless noted, % is scaled to controls: 0 for no effect and ±100 for the full control effect.

SMILES | USP2a block | PLK1 PBD inh | USP1 inh | FBPA coupling cs | GALK inh | VDR inhibitor
CN(Cc1ccco1)c1nc(-c2cccnc2)nc2ccccc12 | x | x | x | 0.5 | x | 31.6µM*
COc1cccc(OC(=O)CSc2nnc(-c3ccccc3Br)o2)c1 | 0.9% | -19.5% | -16.7% | 1.7 | -1.0% | u
Cc1ccc(S(=O)(=O)Oc2ccccc2-c2ccccc2)cc1 | x | -2.9% | u | x | x | 7.5%
O=C(NCC1CCCO1)C(=O)N/N=C/c1ccccc1C(=O)O (centres undefined) | 1.3% | 26.7µM* | 3.9% | 3.6 | 0.1% | -10.4%
Cc1ccc(NC(=S)N/N=C/c2ccc([N+](=O)[O-])s2)cc1 | -11.9% | -3.6% | -24.7% | -5.4 | x | -3.7%
Nc1ncnc2oc(-c3ccco3)c(-c3ccco3)c12 | 1.7% | u | -6.5% | -30.8* | -2.2% | -16.1%
Cc1cc(NC(=O)C2CCCCC2)ncc1NC(=O)c1ccccn1 | 0.0% | -8.3% | -24.5% | -2.1 | -0.3% | 9.5%
CC(=O)Nc1ccc(NC(=O)c2nc(S(=O)(=O)Cc3ccccc3)ncc2Cl)cc1 | 0.5% | 16.8µM* | -15.9% | x | -0.5% | -22.1%
Cc1cc(C)cc(N(CC(=O)N2CCN(c3ccccc3)CC2)S(=O)(=O)c2c(C)noc2C)c1 | 1.2% | 23.8µM* | -31.4% | 1.8 | 2.4% | -22.1%
CCOC(=O)c1c(C)oc2c1c(C=NCCO)c(O)c1ccccc12 | -1.4% | -21.2% | u | -64.9* | -4.4% | -5.0%
COc1cccc(/C=C/C(=O)OCC(=O)NCCC2=CCCCC2)c1 | 1.4% | 8.44µM* | -2.4% | 0.5 | -1.8% | u
COc1ccccc1NC(=O)Nc1ccccc1Br | -0.7% | 11.9µM* | -24.0% | 0.2 | 4.0% | u
O=C(CN1C(=O)NC2NC(=O)NC21)N/N=C/c1ccc(F)cc1 (centres undefined) | -15.3% | -6.5% | -7.6% | -2.2 | 9.5% | -29.0%
CCCCOc1ccc(Nc2cc(Cl)ccc2C(=O)O)cn1 | -1.0% | 23.8µM* | -33.1% | 10.6 | -1.1% | -15.0%
CNC[C@H](O)c1ccc(O)c(O)c1 | -11.1% | -3.8% | -25.6% | -33.9* | -0.6% | 31.6µM*!
COc1cccc(-c2nc(-c3cccs3)no2)c1 | 0.0% | -10.2% | -24.7% | 0.2 | -0.9% | 9.8%
O=C1NC(=S)N/C1=C/c1cccnc1 | 16.2% | 23.8µM* | -18.8% | -0.4 | -0.7% | -26.5%
Cc1ccc(CNC(=O)C(=O)NCCC2=CCCCC2)cc1 | 2.0% | 3.6% | -9.2% | 0.1 | -1.1% | 3.5%
COc1ccc(OCC2CCCN(Cc3nc(CC4CC4)no3)C2)cc1 (centres undefined) | -4.4% | -19.5% | -23.7% | 1.5 | 1.7% | -13.2%
Cn1c(C(=O)c2ccccc2[N+](=O)[O-])nc2ccccc21 | 2.1% | -23.5% | -1.3% | -30.2* | -1.6% | 9.0%
Cc1ccc(S(=O)(=O)n2cnc3ccccc32)cc1[N+](=O)[O-] | -5.0% | 2.5% | -6.5% | 1.7 | -0.8% | -3.1%
CCCn1c(=S)[nH]c2cc(Cl)ccc21 | 0.0% | 15µM* | -20.2% | -0.3 | 6.7% | u
O=C(NCc1ccc(OC(F)(F)F)cc1)c1cccc2c1C(=O)c1ccc(N3CCC(Cc4ccccc4)CC3)cc1S2(=O)=O | 3.0% | -18.3% | 389.6% | x | x | -22.0%
CCC(COC(=O)c1ccccc1)Oc1cc(NCc2ccccc2)c2ncn(C(C)C)c2c1 (centres undefined) | -4.1% | -16.0% | u | x | x | 79.4µM*
COc1ccc2c([N+](=O)[O-])c(Cl)[nH]c2c1 | 2.6% | -26.3% | u | -32.0* | -3.1% | -23.3%
SMILES | USP2a block | PLK1 PBD inh | USP1 inh | FBPA coupling cs | GALK inh | VDR inhibitor
Nc1nnc(-c2ccco2)s1 | -6.5% | -8.4% | 3.5% | -3.7 | -0.1% | -6.2%
CCCCC(=O)Nc1ccc(N2CCN(C(=O)CC)CC2)cc1 | -0.7% | -1.5% | -12.5% | -2.4 | -0.3% | -1.3%
O=C(O)c1ccccc1-c1ccccc1C(=O)Nc1cccc(-c2nc3ccccc3o2)c1 | 0.2% | 67µM* | u | 10.6 | 5.2% | -16.5%
COc1ccc2[nH]c(C(=O)N/N=C/c3ccc(O)cc3O)cc2c1 | -3.7% | -3.5% | -21.7% | -2.2 | 5.2% | 3.8%
CCCC(=O)NC(=S)Nc1ccccc1C(=O)OC | 2.7% | 29.9µM* | -1.2% | 0.8 | x | -16.9%
O=C(Cn1c(-c2ccccc2)c[n+]2ccsc12)c1ccc([N+](=O)[O-])cc1 | -2.7% | 29.9µM* | -22.5% | 1.5 | -2.2% | -25.7%
COc1ccc(-c2nc(-c3ccccn3)ncc2S(C)(=O)=O)cc1 | 5.1% | -6.5% | -3.4% | -1.0 | -2.8% | 20.0%
COc1ccccc1NC(=O)CCc1nc2sc3c(c2c(=O)[nH]1)CCCC3 | 5.0% | 0.9% | -24.3% | x | x | -1.2%
CC(=O)N1CCN(c2ccc(NC(=O)c3cccc(OCc4ccccc4)c3)cc2)CC1 | 0.9% | 0.1% | -17.5% | -1.1 | 0.1% | -11.6%
CCOC(=O)N1CCN(C(=O)Cn2ncc3ccccc32)CC1 | 1.6% | 29.9µM* | -5.7% | 1.5 | 1.8% | -23.2%
Cc1ccccc1C(=O)c1c[nH]c(C(=O)NCc2cccs2)c1 | -0.2% | 26.7µM* | -20.9% | -3.8 | -1.2% | -7.4%
Cc1cccc2c(Cl)cc(=O)[nH]c12 | -0.5% | x | x | 0.1 | -2.6% | x
CC(C)CC1=NN2C(=N)/C(=C\c3coc4ccccc4c3=O)C(=O)N=C2S1 | u | -6.9% | 28.2µM* | 4.5 | -5.5% | 79.4µM*
Cc1ccc(C(=O)c2cc([N+](=O)[O-])ccc2N2CC(C)OC(C)C2)cc1 (centres undefined) | 3.4% | u | -23.7% | -0.6 | -0.3% | 89.1µM*
Cc1ccc(C2c3[nH]c4ccccc4c3C[C@H]3C(=O)N(c4ccccc4C(=O)N4CCC[C@H]4C(=O)O)C(=O)N23)cc1 (some centres undefined) | -1.4% | u | -1.2% | 1.0 | x | -15.2%
Cc1cc(NS(=O)(=O)c2ccc(NC(=O)c3cc(-c4ccccc4Cl)nc4ccccc34)cc2)no1 | -1.7% | 67µM* | -26.0% | -3.7 | -1.5% | 6.9%
COC(=O)Cc1ccc(NC(=S)N2CCCC(CO)C2)cc1 (centres undefined) | 3.6% | u | -16.8% | 1.3 | -0.1% | -5.4%
COCCCNc1nc2nonc2nc1NCCSC | -1.2% | 0.9% | -16.7% | 0.3 | 2.7% | 5.8%
O=C1CCCC2=C1C(c1ccncc1)Nc1ccccc1N2 (centres undefined) | 2.3% | -11.0% | -1.4% | 0.7 | 3.1% | 8.8%
CCSC1=NSC2=NC(=O)/C(=C\c3coc4ccccc4c3=O)C(=N)N12 | u | 16.8µM* | 22.4µM* | 1.5 | -18.1% | 79.4µM*
N=C1C(c2nc3ccccc3c(=O)[nH]2)=C(O)CN1CCO | 2.9% | 2.6% | -3.0% | 3.0 | 0.0% | 5.9%
